Laboratory results: PubChem BioAssay AID2676 (National Center for Advancing Translational Sciences (NCATS), 2010)
Among all 370,000 compounds or so, about 1,100 (0.3%) were called active. Another 1% or so got no clear call; they are omitted. Calls come from the whole dose curve; as a rule, active = well fitted activation curve with a large enough effect; inconclusive = small, poorly fitted or top-dose-only effect; inactive = flat fitted curve, though single readings scatter. For the sample, actives were picked, then their nearest neighbours and some compounds at random.

These molecules were tested against Relaxin receptor 1 (Homo sapiens) (UniProt Q9HBX9) (assay: qHTS Assay for Agonists of the Relaxin Receptor RXFP1). Settings: HEK293T-RXFP1 cAMP TR-FRET, 30 min; series mostly up to 57.5 µM; activation: at the top concentration.
Chain of Relaxin receptor 1 (Homo sapiens) (Q9HBX9 whole entry, looked up): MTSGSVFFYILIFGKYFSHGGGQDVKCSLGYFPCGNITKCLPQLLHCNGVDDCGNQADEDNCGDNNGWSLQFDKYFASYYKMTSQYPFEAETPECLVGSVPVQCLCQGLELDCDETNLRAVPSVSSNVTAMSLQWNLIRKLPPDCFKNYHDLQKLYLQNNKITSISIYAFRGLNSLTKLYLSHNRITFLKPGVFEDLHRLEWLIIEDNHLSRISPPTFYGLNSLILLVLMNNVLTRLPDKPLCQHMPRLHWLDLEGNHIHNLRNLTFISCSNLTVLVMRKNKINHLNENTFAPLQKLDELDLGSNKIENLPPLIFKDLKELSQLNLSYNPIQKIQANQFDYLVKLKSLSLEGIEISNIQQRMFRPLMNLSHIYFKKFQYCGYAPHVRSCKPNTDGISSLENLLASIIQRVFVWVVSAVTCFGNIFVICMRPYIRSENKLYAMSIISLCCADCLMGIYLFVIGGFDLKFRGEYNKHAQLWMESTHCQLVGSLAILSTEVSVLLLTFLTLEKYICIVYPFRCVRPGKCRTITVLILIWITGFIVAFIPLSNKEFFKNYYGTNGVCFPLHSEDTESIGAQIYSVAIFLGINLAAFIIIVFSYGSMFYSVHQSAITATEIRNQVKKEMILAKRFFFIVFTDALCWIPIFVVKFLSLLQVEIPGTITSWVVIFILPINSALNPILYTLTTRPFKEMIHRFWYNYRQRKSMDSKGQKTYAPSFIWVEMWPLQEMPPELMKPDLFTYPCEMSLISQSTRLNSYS
In short: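 HEK293 cells stably expressing RXFP1, treated 30 min at 37C with compounds plus PDE4 inhibitor Ro 20174; cAMP measured by HTRF TR-FRET. Normalized to buffer and 29 nM porcine relaxin; EC50 by Hill fit.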
% is set by controls: 0 for no effect and ±100 for the full control effect.
Note: nearly all actives have a fitted effect of over 60% in size.

**Q.** How did the “activation” value turn out when `COc1ccc(CCNC(=O)CCCCn2c(=O)c3ccccc3n(Cc3ccccc3C)c2=O)cc1OC` was run?
**A.** -0.919% (inactive)

**Q.** `Cc1ccc(NC(=O)CCCn2c(=O)c3cccn3c3ccccc32)cc1Cl` was tested. Which “activation” value did it give?
**A.** -3.2% (inactive)

**Q.** How did the “activation” value turn out when `Cc1cc2c(cc3c(SCc4nc(-c5ccccc5)oc4C)nnc(C)n32)o1` was run?
**A.** 21.8% (inactive)

**Q.** For `CCOC(=O)c1c(C)[nH]c(CCC(=O)NCCCN2CCN(c3cccc(Cl)c3)CC2)c1C`, which “activation” value is on record?
**A.** 1.78% (inactive)

**Q.** With `CCCN(CCC)CCNC(=O)c1ccc2c(c1)NC(=O)C(CS(=O)(=O)Cc1cccc(Br)c1)N2` (stereo not given) as the molecule, how does the “activation” value read?
**A.** 3.62% (inactive)

**Q.** With `O=C(Nc1ccccc1Br)c1cc(CN2CCCC2)on1` as the molecule, how does the “activation” value read?
**A.** 2.48% (inactive)

**Q.** For `COc1ccccc1-c1nnc(C2CCN(C(=O)c3ccc(Cl)cc3)CC2)o1`, which “activation” value is on record?
**A.** 3.12% (inactive)

**Q.** For `CC(C)(C)C1CCc2c(sc(NC(=O)c3ccccc3F)c2C(=O)N2CCCCC2)C1` (stereo not given), which “activation” value is on record?
**A.** 6.29% (inactive)

**Q.** Which “activation” value does the source give for `CCOC(=O)c1ccc(NC(=O)CSc2nc3c([nH]c4ccccc43)c(=O)n2C)cc1` here?
**A.** 1.08% (inactive)

**Q.** Which “activation” value does the source give for `O=C(CN1C(=O)COc2ccc(S(=O)(=O)N3CCCCCC3)cc21)N1CCN(c2cccc(C(F)(F)F)c2)CC1` here?
**A.** -0.516% (inactive)

**Q.** For `CCOc1ccc(C2C(=O)N(C3CCCCC3)CC(=O)N2CCC2=CCCCC2)cc1OC` (stereo not given), which “activation” value is on record?
**A.** 2.13% (inactive)

**Q.** With `COc1ccc2c(c1)c(=O)c(C(=O)c1ccccc1)cn2CC(=O)Nc1ccc2c(c1)OCCO2` as the molecule, how does the “activation” value read?
**A.** 0.33% (inactive)

**Q.** How did the “activation” value turn out when `Cc1cccc(N2CCN(C(=O)CCn3c(=O)c4cccn4c4cccnc43)CC2C)c1` (stereo not given) was run?
**A.** 0.827% (inactive)

**Q.** How did the “activation” value turn out when `CCOC(=O)c1sc(=NC(=O)/C=C/c2cccs2)n(C)c1C` was run?
**A.** 2.99% (inactive)

**Q.** `CC(=O)N1CCCc2ccc(NS(=O)(=O)c3ccc(F)cc3F)cc21` was tested. Which “activation” value did it give?
**A.** -0.645% (inactive)

**Q.** `CCC(=O)Nc1ccccc1-c1nc2ccccc2n(CC(=O)Nc2ccc(C)c(C)c2)c1=O` was tested. Which “activation” value did it give?
**A.** -4.71% (inactive)

**Q.** How did the “activation” value turn out when `COc1ccccc1OCC(=O)Nc1nnc2n1CCS2` was run?
**A.** 3.18% (inactive)

**Q.** How did the “activation” value turn out when `COc1ccc(NC(=O)NC(C)c2c(-n3cccc3)sc(C)c2C)cc1OC` (stereo not given) was run?
**A.** 1.3% (inactive)

**Q.** With `Cc1cc(OCC(=O)NCC2(N(C)C)CCCCC2)cc(C)c1Cl` as the molecule, how does the “activation” value read?
**A.** 0.643% (inactive)

**Q.** How did the “activation” value turn out when `COc1ccccc1CNC(=O)C(=O)NCC(c1ccco1)S(=O)(=O)c1ccc(F)cc1` (stereo not given) was run?
**A.** -0.717% (inactive)

**Q.** With `CCOc1ccc(S(=O)(=O)N(CC(=O)NCCSCc2ccc(C)cc2)c2ccccc2)cc1` as the molecule, how does the “activation” value read?
**A.** 0.384% (inactive)

**Q.** For `Cc1cc(C)cc(OCC(=O)Nc2nc(-c3ccc(F)cc3)ns2)c1`, which “activation” value is on record?
**A.** 16.4% (inactive)

**Q.** How did the “activation” value turn out when `NS(=O)(=O)c1ccc(CCNC(=O)CCCCCn2c(=O)[nH]c3ccccc3c2=O)cc1` was run?
**A.** 0.989% (inactive)

**Q.** For `Cc1cccc(Cn2c(SCc3ccc(C(=O)N4CCC(C)CC4)cc3)nc3ccncc32)c1`, which “activation” value is on record?
**A.** -0.29% (inactive)

**Q.** How did the “activation” value turn out when `N#Cc1nc(/C=C/c2ccc(F)cc2)oc1NC1CCCCC1` was run?
**A.** 17.1% (inactive)
